“And” between values parts separate entries of the source, which are not always exact repeats. Equal entries are not always repeated. Results filed as inconclusive are left out. A call without a number means that no potency is given here. Where a structure was tested more than once in an assay, its records may differ in their call. The source made the active and inactive calls. Unless noted, the call rests on the fitted dose curve; in most records, active means well fitted curve in the direction sought with a large enough effect; inconclusive means small, poorly fitted or top-dose-only effect, or another doubt; inactive means no such curve, though single readings can be large; an effect the other way counts as inactive or inconclusive.
Assays:
[1] = qHTS assay to identify small molecule inhibitors of chordoma cells - UCH-1 (AID 1259355); further: nearly all actives have a fitted effect of over 55% in size
In short: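 Screening used approved and investigational drugs in 15-point titration against 800 seeded cells per well. A fixed combination of auranofin with camptothecin, doxorubicin, rubitecan and topotecan followed compound addition, and growth was scored by CellTiter-Glo after 48hr.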

[2] = qHTS assay to identify small molecule inhibitors of chordoma cells - UCH-2 (AID 1259356); further: series mostly up to about 46 µM
[3] = P-glycoprotein substrates identified in KB-8-5-11 adenocarcinoma cell line, qHTS therapeutic library screen (AID 1346987); further: nearly all actives have a fitted effect of over 65% in size; further: potency means the concentration at half of the fitted maximal effect
In short: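 Luminescence from CellTiter-Glo, read 5 min after addition, quantified survival of KB-8-5-11 (P-gp-overexpressing) cells exposed to compounds for 72 h. AC50 was derived from concentration-response curves.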

[4] = NS1 protein of Zika virus - qHTS assay to identify small molecule inhibitors in human HEK 293 cells (AID 1347053); further: series mostly up to about 46 µM; nearly all actives have a fitted effect of over 55% in size
In short: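 Readout was TR-FRET using paired anti-NS1 antibodies after 24 h infection of HEK 293 cells with ZIKV MR766 (MOI = 0.5). Compound preceded virus by 1 h; reduced signal reflects lower NS1 expression.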

[5] = qHTS for Inhibitors of the Functional Ribonucleoprotein Complex (vRNP) of Lassa (LASV) Arenavirus: LASV Primary Screen - GLuc reporter signal (AID 1347082; calls by dose curve; tested in HEK293 reporter line; further: series mostly up to about 57 µM; nearly all actives have a fitted effect of over 60% in size)
[6] = qHTS for Inhibitors of the Functional Ribonucleoprotein Complex (vRNP) of Lassa (LASV) Arenavirus: Viability assay - alamar blue signal for LASV Primary Screen (AID 1347083; calls by dose curve; tested in HEK293 reporter line; further: series mostly up to about 57 µM; nearly all actives have a fitted effect of over 80% in size)
[7] = qHTS for Inhibitors of the Functional Ribonucleoprotein Complex (vRNP) of Lymphocytic Choriomeningitis Arenaviruses (LCMV): Viability assay - alamar blue signal for LCMV Primary Screen (AID 1347085; calls by dose curve; tested in HEK293 reporter line; further: series mostly up to about 57 µM; nearly all actives have a fitted effect of over 80% in size)
[8] = molecular target: Nucleoprotein (Lymphocytic choriomeningitis virus (strain Armstrong)) (UniProt P09992); assay: qHTS for Inhibitors of the Functional Ribonucleoprotein Complex (vRNP) of Lymphocytic Choriomeningitis Arenaviruses (LCMV): LCMV Primary Screen - GLuc reporter signal (AID 1347086; calls by dose curve; further: series mostly up to about 57 µM; nearly all actives have a fitted effect of over 70% in size)
Nucleoprotein (Lymphocytic choriomeningitis virus (strain Armstrong)), sequence (P09992 whole entry, looked up): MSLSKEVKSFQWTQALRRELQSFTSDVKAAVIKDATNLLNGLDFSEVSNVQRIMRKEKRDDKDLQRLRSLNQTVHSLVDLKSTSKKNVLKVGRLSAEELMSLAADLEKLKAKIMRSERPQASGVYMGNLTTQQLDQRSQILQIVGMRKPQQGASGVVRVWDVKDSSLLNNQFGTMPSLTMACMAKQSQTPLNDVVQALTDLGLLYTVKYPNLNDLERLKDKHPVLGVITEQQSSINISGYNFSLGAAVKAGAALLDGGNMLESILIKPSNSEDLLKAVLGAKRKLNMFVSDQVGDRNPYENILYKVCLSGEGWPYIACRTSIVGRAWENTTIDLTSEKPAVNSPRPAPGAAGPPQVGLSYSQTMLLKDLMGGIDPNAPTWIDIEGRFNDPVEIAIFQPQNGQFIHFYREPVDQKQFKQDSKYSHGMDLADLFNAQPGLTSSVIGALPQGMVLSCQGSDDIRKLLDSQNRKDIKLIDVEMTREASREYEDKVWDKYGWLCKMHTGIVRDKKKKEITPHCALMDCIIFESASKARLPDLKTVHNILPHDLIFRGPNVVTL

[9] = Identifying Small Molecule Inhibitors of Pancreatic Cancer Stem Cells (A2780, Spheroid) (AID 1259357); settings: Potency: A2780 spheroid viability;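 further: spheroids pre-formed over 14 days in stem cell medium on hydrogel; compound exposure lasted 48 h before the ATP luminescence read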
In short: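 Adherent (2D) versus sphere (3D) formats; spheres generated 14 d in SCM beforehand. Compound transferred by pin tool after 4 h, 48 h incubation, CellTiter-Glo endpoint.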

[10] = Natriuretic polypeptide receptor (hNpr1) antagonism - Pilot counterscreen GloSensor control cell line (AID 1347045; calls by dose curve; further: series mostly up to about 38 µM)
In short: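 Cells were first seeded and incubated overnight at 37C, then loaded with 2% GloSensor substrate for 2 h. Compounds were added for 30 min at room temperature, followed by a baseline read, 50 uM SNP and a final read after 20 min.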

[11] = molecular target: Atrial natriuretic peptide receptor 1 (Homo sapiens) (UniProt P16066); assay: Natriuretic polypeptide receptor (hNpr1) antagonism - Pilot screen (AID 1347049; calls by dose curve;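 further: agonist-evoked cGMP luminescence read 20 min after hNppA addition; series mostly up to about 58 µM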)
Atrial natriuretic peptide receptor 1 (Homo sapiens), sequence (P16066 whole entry, looked up): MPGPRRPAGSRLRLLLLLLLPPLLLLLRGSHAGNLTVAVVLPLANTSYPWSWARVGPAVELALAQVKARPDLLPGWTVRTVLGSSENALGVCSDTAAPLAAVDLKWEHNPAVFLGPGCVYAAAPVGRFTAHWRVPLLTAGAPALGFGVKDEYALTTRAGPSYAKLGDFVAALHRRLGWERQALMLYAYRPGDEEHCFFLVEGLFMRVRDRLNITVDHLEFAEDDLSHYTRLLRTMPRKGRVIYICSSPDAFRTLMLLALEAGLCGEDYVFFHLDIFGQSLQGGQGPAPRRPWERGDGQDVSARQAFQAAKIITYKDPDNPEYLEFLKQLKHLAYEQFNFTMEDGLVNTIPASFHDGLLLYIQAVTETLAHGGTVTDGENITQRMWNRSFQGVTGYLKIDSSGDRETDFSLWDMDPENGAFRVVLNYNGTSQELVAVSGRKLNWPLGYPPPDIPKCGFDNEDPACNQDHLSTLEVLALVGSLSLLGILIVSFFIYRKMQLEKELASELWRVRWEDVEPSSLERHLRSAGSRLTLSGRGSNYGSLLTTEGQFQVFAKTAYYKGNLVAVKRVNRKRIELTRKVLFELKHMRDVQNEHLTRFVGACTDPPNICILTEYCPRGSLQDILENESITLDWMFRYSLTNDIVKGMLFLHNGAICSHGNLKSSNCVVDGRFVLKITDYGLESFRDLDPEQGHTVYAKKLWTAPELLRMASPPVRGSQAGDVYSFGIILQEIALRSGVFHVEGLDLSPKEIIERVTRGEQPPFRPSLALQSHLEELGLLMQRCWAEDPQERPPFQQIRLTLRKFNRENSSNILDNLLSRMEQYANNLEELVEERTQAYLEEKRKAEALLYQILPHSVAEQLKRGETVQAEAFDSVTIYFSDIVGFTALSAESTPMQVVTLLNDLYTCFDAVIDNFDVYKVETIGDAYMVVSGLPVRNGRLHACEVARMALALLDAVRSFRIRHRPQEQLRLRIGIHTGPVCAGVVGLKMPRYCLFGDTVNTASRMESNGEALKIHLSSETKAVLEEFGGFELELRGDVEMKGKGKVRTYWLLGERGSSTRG
In short: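 cGMP-sensor HEK293/hNpr1 cells, 1500/well, plated overnight at 37C. 2% GloSensor reagent, 2 h RT. Compound (23 nL pin transfer) 30 min RT, baseline luminescence pre-read. 0.1 nM hNppA, 20 min RT, post-read.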

[12] = molecular target: Atrial natriuretic peptide receptor 2 (Homo sapiens) (UniProt P20594); assay: Natriuretic polypeptide receptor (hNpr2) antagonism - Pilot subtype selectivity assay (AID 1347050; calls by dose curve)
Atrial natriuretic peptide receptor 2 (Homo sapiens), sequence (P20594 whole entry, looked up): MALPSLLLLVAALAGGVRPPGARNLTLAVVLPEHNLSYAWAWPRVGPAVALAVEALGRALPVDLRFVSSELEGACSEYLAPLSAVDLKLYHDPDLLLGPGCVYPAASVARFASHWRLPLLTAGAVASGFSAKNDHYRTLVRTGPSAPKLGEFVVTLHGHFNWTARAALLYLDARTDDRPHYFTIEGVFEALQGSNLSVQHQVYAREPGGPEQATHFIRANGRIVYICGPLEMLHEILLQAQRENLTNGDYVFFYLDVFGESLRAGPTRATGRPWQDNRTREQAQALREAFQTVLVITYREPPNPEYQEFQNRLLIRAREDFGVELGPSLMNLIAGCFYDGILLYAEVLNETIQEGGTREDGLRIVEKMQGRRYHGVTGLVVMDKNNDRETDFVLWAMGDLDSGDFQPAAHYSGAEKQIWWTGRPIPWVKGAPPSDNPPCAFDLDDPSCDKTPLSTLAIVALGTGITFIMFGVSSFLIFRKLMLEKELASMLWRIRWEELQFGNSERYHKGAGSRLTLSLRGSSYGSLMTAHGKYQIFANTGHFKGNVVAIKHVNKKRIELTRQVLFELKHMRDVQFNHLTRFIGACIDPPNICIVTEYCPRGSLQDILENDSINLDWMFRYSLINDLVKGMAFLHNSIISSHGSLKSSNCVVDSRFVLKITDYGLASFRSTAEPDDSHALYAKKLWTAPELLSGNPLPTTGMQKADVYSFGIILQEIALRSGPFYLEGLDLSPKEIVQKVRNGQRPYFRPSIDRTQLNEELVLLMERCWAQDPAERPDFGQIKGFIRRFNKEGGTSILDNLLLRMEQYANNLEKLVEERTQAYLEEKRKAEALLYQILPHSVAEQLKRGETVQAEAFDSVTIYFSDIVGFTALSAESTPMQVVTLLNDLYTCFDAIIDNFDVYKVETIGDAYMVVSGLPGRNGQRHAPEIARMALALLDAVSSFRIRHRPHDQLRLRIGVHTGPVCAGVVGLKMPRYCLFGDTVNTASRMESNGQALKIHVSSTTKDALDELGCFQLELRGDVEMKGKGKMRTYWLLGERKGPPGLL
In short: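 Luminescence from a genetically encoded cGMP luciferase biosensor in hNpr2-expressing HEK293 cells is read before and 20 min after adding 1 nM hNppC. Test compounds, in interplate 1:5 titrations, are added 30-50 min ahead of the agonist.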

[13] = molecular target: T1, Tyrosine-protein phosphatase non-receptor type substrate 1 (Homo sapiens) + Leukocyte surface antigen CD47 (Homo sapiens) (UniProt P78324+Q08722); assay: CD47-SIRPalpha protein protein interaction - LANCE assay qHTS validation (AID 1347057; active means well fitted curve in the direction sought with a large enough effect in the signal ratio, with a control signal flat, not every such curve was filed as active; the % refers to the signal ratio; further: series mostly up to about 38 µM)
T1 sequence (P78324 whole entry, looked up, the tested form may be a part): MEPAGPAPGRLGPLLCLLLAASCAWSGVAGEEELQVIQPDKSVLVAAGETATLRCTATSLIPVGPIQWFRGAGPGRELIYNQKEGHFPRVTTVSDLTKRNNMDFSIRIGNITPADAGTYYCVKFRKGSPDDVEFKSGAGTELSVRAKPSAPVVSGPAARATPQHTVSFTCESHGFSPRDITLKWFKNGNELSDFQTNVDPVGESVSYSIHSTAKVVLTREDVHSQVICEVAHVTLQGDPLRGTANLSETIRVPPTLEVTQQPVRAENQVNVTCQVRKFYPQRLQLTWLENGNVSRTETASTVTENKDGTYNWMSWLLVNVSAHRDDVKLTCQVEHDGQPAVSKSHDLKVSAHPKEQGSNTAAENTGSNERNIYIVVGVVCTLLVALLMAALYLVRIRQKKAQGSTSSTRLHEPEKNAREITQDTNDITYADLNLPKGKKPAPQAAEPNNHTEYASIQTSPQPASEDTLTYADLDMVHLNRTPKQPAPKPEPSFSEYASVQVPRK
T1 sequence (Q08722 whole entry, looked up, the tested form may be a part): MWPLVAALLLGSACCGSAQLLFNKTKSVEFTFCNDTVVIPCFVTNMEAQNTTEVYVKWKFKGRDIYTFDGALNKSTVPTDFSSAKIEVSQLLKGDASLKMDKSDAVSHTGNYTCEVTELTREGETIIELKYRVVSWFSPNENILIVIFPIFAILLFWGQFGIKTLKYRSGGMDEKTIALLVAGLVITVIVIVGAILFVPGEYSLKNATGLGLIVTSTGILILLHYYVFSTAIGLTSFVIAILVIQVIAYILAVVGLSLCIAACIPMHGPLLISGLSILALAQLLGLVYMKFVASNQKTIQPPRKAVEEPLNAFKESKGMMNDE
In short: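 Inhibition of soluble CD47/SIRPalpha ectodomain association by titrated compounds, measured as 665/615 nm time-resolved FRET ratio after sequential 30 min room-temperature incubations.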

[14] = molecular target: T1, Tyrosine-protein phosphatase non-receptor type substrate 1 (Homo sapiens) + Leukocyte surface antigen CD47 (Homo sapiens); assay: CD47-SIRPalpha protein protein interaction - HTRF assay qHTS validation (AID 1347058; active means well fitted curve in the direction sought with a large enough effect in the signal ratio, not every such curve was filed as active; the % refers to the signal ratio; further: series mostly up to about 38 µM)
In short: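 Soluble extracellular domains (6His-CD47, Avi-tag-biotinylated SIRPalpha) in PBS pH 7.4 with 0.05% IGEPAL CA-630. Compounds were preincubated 30 min at RT with CD47 and anti-His-Eu, then SIRPalpha and SAV-XL665 were added. TR-FRET 665/615 ratio.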

[15] = molecular target: Parathyroid hormone/parathyroid hormone-related peptide receptor (Homo sapiens) (UniProt Q03431); assay: qHTS for PTHR1 Agonists: Optimization Screen against the NCGC LOPAC library (AID 1347079);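 further: GloSensor cAMP luminescence in HEK-293 GP2 cells expressing human PTHR1 with IBMX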
Parathyroid hormone/parathyroid hormone-related peptide receptor (Homo sapiens), sequence (Q03431 whole entry, looked up): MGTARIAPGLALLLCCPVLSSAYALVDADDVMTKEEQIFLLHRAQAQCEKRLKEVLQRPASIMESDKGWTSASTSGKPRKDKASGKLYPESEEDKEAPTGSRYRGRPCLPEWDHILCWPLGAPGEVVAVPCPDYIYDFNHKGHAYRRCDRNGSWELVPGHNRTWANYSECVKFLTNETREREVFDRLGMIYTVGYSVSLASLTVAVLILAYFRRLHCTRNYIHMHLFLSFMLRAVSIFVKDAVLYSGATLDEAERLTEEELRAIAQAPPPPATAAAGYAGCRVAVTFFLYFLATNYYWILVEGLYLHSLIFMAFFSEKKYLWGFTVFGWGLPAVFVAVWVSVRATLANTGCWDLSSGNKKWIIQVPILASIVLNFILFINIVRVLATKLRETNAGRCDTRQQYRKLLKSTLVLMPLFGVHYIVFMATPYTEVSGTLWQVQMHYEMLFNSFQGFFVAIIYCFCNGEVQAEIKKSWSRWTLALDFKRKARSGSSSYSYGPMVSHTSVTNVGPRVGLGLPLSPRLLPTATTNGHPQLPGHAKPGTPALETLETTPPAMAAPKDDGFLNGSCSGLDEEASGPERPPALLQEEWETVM
In short: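 HEK-293 GP2 cells, PTHR1 + GloSensor cAMP; 3000 cells/well, o/n. Luciferin + IBMX 0.5mM each (stock), 1 hr 37C. Cpd titration, 1 hr 37C. Lum after 15 min RT. Ctrl M-PTH(1-15) top 10uM.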

Structure (SMILES)	Potency [1]	Potency [2]	Potency [3]	Potency [4]	Potency [5]	Potency [6]	Potency [7]	Potency [8]	Potency [9]	Potency [10]	Potency [11]	Potency [12]	outcome [13]	outcome [14]	outcome [15]
CC(C)=CC1C(C(=O)OCc2cccc(Oc3ccccc3)c2)C1(C)C (configuration not stated)	inactive	inactive	inactive	inactive	inactive	inactive	inactive	inactive	–	–	–	–	–	–	–
CC(C)CC(N(C)C)C1(c2ccc(Cl)cc2)CCC1 (configuration not stated)	inactive	inactive	inactive	inactive	inactive	–	inactive	inactive	–	–	–	–	–	–	–
CCN(C(C)=O)c1cccc(-c2ccnc3c(C#N)cnn23)c1	inactive	inactive	inactive	inactive	inactive	inactive	inactive	inactive	–	–	–	–	–	–	–
Clc1ccc(COC(Cn2ccnc2)c2ccc(Cl)cc2Cl)cc1 (configuration not stated)	inactive	inactive	–	inactive	inactive	inactive	inactive	inactive	–	–	–	–	–	–	–
NCCc1cc(O)c(O)cc1O	inactive	inactive	inactive	inactive	inactive	inactive	inactive	inactive	–	–	–	–	–	–	–
CN1CCN(C(=O)O[C@H]2c3nccnc3C(=O)N2c2ccc(Cl)cn2)CC1	inactive	inactive	inactive	inactive	inactive	inactive	inactive	inactive	–	–	–	–	–	–	–
COc1ccc(C(=O)c2c(C)n(CCN3CCOCC3)c3ccccc23)cc1	inactive	inactive	inactive and 5.8 µM (active)	inactive	inactive	inactive	inactive	inactive	inactive	–	–	–	–	–	–
NCC1(CC(=O)O)CCCCC1	inactive	inactive	inactive	inactive	inactive	inactive	inactive	inactive	–	inactive	inactive	inactive	inactive	inactive	inactive
O=[N+]([O-])c1cc([As](=O)(O)O)ccc1O	inactive	inactive	inactive	inactive	inactive	inactive	inactive	inactive	–	–	–	–	–	–	–
